HIV TAR-Tat: HIV-1 TAR-Tat binding disruption. HIV-1 TAR RNA, Tat peptide displacement FRET; active compounds read high. z-score (test concentration not listed). 100,000 compounds, 0.6% hits. AID 1259389; active = z-score of 3 or more in at least 2 runs
CDC25B CDK2 inh: human CDC25B-CDK2/CyclinA binding inhibition | HTRF CDC25B-CDK2/CyclinA binding, anti-His/anti-Flag; active compounds read high | P30305+P24941 | AID 1259370 | z-score (no concentration beside the values) | 94,000 compounds, 0.72% hits; in the data active = z-score above about 3.2
The depositor's hits bear a star. A selection: hits, their analogues and other compounds. The true share with any hit is near 0.93%.

How did CCn1cnc2cc(NCc3cccc(Br)c3)ccc21 do in these assays?
HIV TAR-Tat: 0.37; CDC25B CDK2 inh: 13*

Results for O=C(O)CN(CC(=O)O)S(=O)(=O)c1ccccc1 ?
HIV TAR-Tat: 17*

Results for CS(=O)(=O)CCC(C(=O)Nc1ccc(Br)cc1F)N1Cc2ccccc2C1=O (configuration not stated) ?
HIV TAR-Tat: 1.5

Results for C=CCNC(=O)c1ccc2snnc2c1 ?
HIV TAR-Tat: 0.7; CDC25B CDK2 inh: -0.87

How did COc1ccc(/C=C/C(=O)CC(=O)/C=C/c2cccc(O)c2OC)cc1O do in these assays?
HIV TAR-Tat: 16*

What do the screens show for `CC(C)Sc1ncc(Cl)c(C(=O)N(Cc2ccccc2)C2CCS(=O)(=O)C2)n1` (configuration not stated)?
HIV TAR-Tat: -0.92; CDC25B CDK2 inh: 0.05

What do the screens show for `COc1ccc2c(c1)c(=O)oc1cc3oc4c(c3cc12)CCCC4`?
HIV TAR-Tat: 3.7*; CDC25B CDK2 inh: -0.98

What do the screens show for `CC(=O)N1c2ccccc2CC1C(=O)NC1CCCc2ccccc21` (configuration not stated)?
HIV TAR-Tat: 0.04; CDC25B CDK2 inh: -0.56

What do the screens show for `Cc1ccc(CSc2nc(-c3cccs3)nc3cc(=O)[nH]n23)cc1`?
HIV TAR-Tat: 0.81

How did CC(=O)Nc1ccc(S(=O)(=O)NC23CC4CC(CC(C4)C2)C3)cc1 do in these assays?
CDC25B CDK2 inh: -1.6

Results for O=C(CSc1nccn1Cc1ccc2c(c1)OCO2)Nc1ccc2c(c1)OCO2 ?
HIV TAR-Tat: 0.63

What do the screens show for `O=c1c(O)c(-c2ccc(O)cc2O)oc2cc(O)cc(O)c12`?
HIV TAR-Tat: 25*; CDC25B CDK2 inh: -1.9

Results for O=C(CSc1nc2ccccc2c(=O)[nH]1)NC1CCCC1 ?
HIV TAR-Tat: 3.2

What do the screens show for `COC(=O)c1cc(-c2ccco2)c2c(=O)[nH]c(=O)n(C)c2n1`?
HIV TAR-Tat: -0.08; CDC25B CDK2 inh: 5.3

How did O=C1CSc2ccc(S(=O)(=O)NCCCc3ccccc3)cc2N1 do in these assays?
HIV TAR-Tat: 0.75

From PubChem
